{
  "source": "PubChem BioAssay (NCATS)",
  "note": "Results filed as inconclusive are left out. Values without a mark were called inactive. Calls of active or inactive are those of the source. Calls come from the whole dose curve; as a rule, active = well fitted inhibition curve with a large enough effect; inconclusive = small, poorly fitted or top-dose-only effect; inactive = flat fitted curve, though single readings scatter. % is set by controls: 0 for no effect and ±100 for the full control effect; potency is the fitted concentration of half-maximal effect.",
  "data": [
    {"experiment": "P-glycoprotein substrates identified in KB-8-5-11 adenocarcinoma cell line, qHTS therapeutic library screen (AID 1346987); note: nearly all actives have a fitted effect of over 65% in size", "settings": "KB-8-5-11 (P-gp overexpressing) viability, CellTiter-Glo, 72 h; series mostly up to 44.5 µM; activity change, negative = cytotoxicity: at the top concentration", "method_in_brief": "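KB-8-5-11: colchicine-selected sub-line of KB-3-1 over-expressing P-gp; assay medium lacked colchicine. 72 h drug exposure at 37 degree C, CellTiter-Glo.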", "values": [
      {"smiles": "COC1CC(=O)CCC(C)OC(=O)CC1O", "note": "(centres undefined)", "outcome": "inactive"},
      {"smiles": "CCOc1c2c(c(OCC)c3ccccc13)C(=O)N(c1ccc(CC(=O)NS(=O)(=O)c3ccccc3)cc1)C2", "outcome": "inactive"},
      {"smiles": "CC[C@H](/C=C/[C@@H](C)[C@H]1CC[C@H]2[C@@H]3CC=C4C[C@@H](O)CC[C@]4(C)[C@H]3CC[C@]12C)C(C)C", "activity change, negative = cytotoxicity": "0.93% [at 5.11 µM]"},
      {"smiles": "C=C1CCC2C(C)(COC3OC(COC(=O)CC(=O)O)C(O)C(O)C3O)CCCC2(C)C1CCC1=CCOC1=O", "note": "(centres undefined)", "activity change, negative = cytotoxicity": "5.04% [at 17.3 µM]"},
      {"smiles": "CC1CCC2(C)C(CC(O)C(O)C23CO3)C1(C)CCC1=CC(=O)OC1O", "note": "(centres undefined)", "activity change, negative = cytotoxicity": "-5.79%"},
      {"smiles": "COC(=O)C1=C[C@@H](O)[C@@H](O)[C@H](O[C@@H]2O[C@H](COC(=O)/C=C/c3ccccc3)[C@@H](O)[C@H](O)[C@H]2O)C1", "activity change, negative = cytotoxicity": "5.89% [at 17.3 µM]"},
      {"smiles": "C=C1CCC2C(C)(C)CC(=O)CC2(C)C1CCC(C)CCOC(C)=O", "note": "(centres undefined)", "activity change, negative = cytotoxicity": "0.616%"},
      {"smiles": "O=C(O)[C@H]1CCCC[C@H]1C(=O)N1CCc2ccccc2[C@H]1CN1C(=O)c2ccccc2C1=O", "outcome": "inactive"},
      {"smiles": "CC(C)=CCCC1(C)Oc2cc3c(c4c2C2C(O4)C(C)(O)CCC21)CN(C(CCC(=O)O)C(=O)O)C3=O", "note": "(centres undefined)", "activity change, negative = cytotoxicity": "8.28% [at 17.3 µM]"},
      {"smiles": "C[C@]1(O)CC[C@@H]2C(C(=O)O)=CO[C@@H](O[C@@H]3O[C@H](COC(=O)c4ccc(O)cc4)[C@@H](O)[C@H](O)[C@H]3O)[C@@H]21", "outcome": "inactive [at 17.3 µM]"},
      {"smiles": "C=CC1C(O[C@@H]2O[C@H](CO)[C@@H](O)[C@H](O)[C@H]2O)OC=C(C(=O)OC)C1CC(=O)O", "note": "(some centres undefined)", "outcome": "inactive [at 17.3 µM]"},
      {"smiles": "C[C@@]12C[C@]3(O)O[C@H](O1)[C@]1(COC(=O)c4ccccc4)[C@H]3C[C@@]12O[C@@H]1O[C@H](COC(=O)c2ccccc2)[C@@H](O)[C@H](O)[C@H]1O", "outcome": "inactive [at 17.3 µM]"},
      {"smiles": "COc1ccc(C[C@@H](C)NC[C@H](O)c2ccc(O)c(NC=O)c2)cc1", "activity change, negative = cytotoxicity": "-2.76%"},
      {"smiles": "C[C@H](NCc1ccc(OCc2ccccc2F)cc1)C(N)=O", "outcome": "inactive"},
      {"smiles": "C=C1C2=CC(O)C(C)C1(C)CC/C(C)=C/CCC1(C)OC1C2=O", "note": "(centres undefined)", "outcome": "inactive"},
      {"smiles": "CC[C@@]1(O)C(=O)OCc2c1cc1n(c2=O)Cc2cc3c([N+](=O)[O-])cccc3nc2-1", "Potency": "16.4 µM (active)"},
      {"smiles": "COC1C2=C(COC2=O)C2(C)CCCC(C)(CO)C2C1OC(=O)c1ccccc1", "note": "(centres undefined)", "outcome": "inactive [at 17.3 µM]"},
      {"smiles": "Cc1cn2c(N)c(Cl)cc(C(=O)NCC3CCN(CC(C)C)CC3)c2n1", "activity change, negative = cytotoxicity": "-23.3%"},
      {"smiles": "COC1=Cc2c(nc3n(c2=O)C(C)C(=O)NC3(O)C(C)C)OC=C1", "note": "(centres undefined)", "activity change, negative = cytotoxicity": "0.547%"},
      {"smiles": "CC(C)(C)NCc1cc(Nc2ccnc3cc(Cl)ccc23)c2c(c1O)CCCC2", "activity change, negative = cytotoxicity": "0.372% [at 0.354 µM]"},
      {"smiles": "CC1(C)C[C@H]2C3=CCC4[C@@]5(C)CC[C@H](O[C@H]6O[C@H](C(=O)O)[C@@H](O)[C@H](O)[C@H]6O[C@H]6O[C@H](CO)[C@@H](O)[C@H](O)[C@H]6O[C@@H]6O[C@H](CO)[C@@H](O)[C@H](O)[C@H]6O)[C@](C)(CO)C5CC[C@@]4(C)[C@]3(C)CC[C@@]2(C)[C@H](O[C@@H]2OC[C@H](O)[C@H](OC3O[C@H](CO)[C@@H](O)[C@H](O)[C@H]3O)[C@H]2O)[C@@H]1O", "note": "(some centres undefined)", "outcome": "inactive [at 9.29 µM]"},
      {"smiles": "COc1ccc2cc(OCC3(C(=O)O)CN(C(=O)c4ccc(F)cc4)C3)ccc2c1", "outcome": "inactive"},
      {"smiles": "CC1(CO)CC2C(O)C(=O)C3(CO)CC3(C)C2C1", "note": "(centres undefined)", "outcome": "inactive"},
      {"smiles": "CCc1cc2c(=O)c(-c3nc4ccccc4s3)coc2c(CN2CCCCC2)c1O", "activity change, negative = cytotoxicity": "-4.09% [at 17.3 µM]"},
      {"smiles": "OC[C@H]1O[C@@H](Oc2cc(O)cc(-c3cc4ccc(O)cc4o3)c2)[C@H](O)[C@@H](O)[C@@H]1O", "outcome": "inactive [at 17.3 µM]"},
      {"smiles": "C=CC(C)(O)CC/C=C(\\C)C(=O)OCC1OC(OC2CCC3(C)C(CCC4(C)C3CC=C3C5CC(C)(C)C(O)CC5(C(=O)O)CCC34C)C2(C)C)C(O)C(OC2OC(CO)C(O)C(OC3OC(CO)C(O)C(OC4OC(COC5OC(CO)C(O)C(O)C5O)C(O)C(O)C4O)C3O)C2O)C1O", "note": "(centres undefined)", "activity change, negative = cytotoxicity": "5.27% [at 9.29 µM]"},
      {"smiles": "COc1ccc2c(c1)O[C@H](O[C@@H]1O[C@H](CO)[C@@H](O)[C@H](O)[C@H]1O)C(=O)N2", "outcome": "inactive"},
      {"smiles": "COC(=O)C[C@@H]1C(C(=O)O)=CO[C@@H](O[C@@H]2O[C@H](CO)[C@@H](O)[C@H](O)[C@H]2O)/C1=C\\COC(=O)/C=C\\c1ccccc1", "activity change, negative = cytotoxicity": "7.38% [at 17.3 µM]"},
      {"smiles": "C[C@@H]1O[C@@H](O[C@H]2[C@H](O)[C@@H](C(=O)O)O[C@@H](O[C@H]3CC[C@@]4(C)C(CC[C@]5(C)C4CC=C4C6CC(C)(C)CC[C@]6(C(=O)O)CC[C@]45C)C3(C)C)[C@@H]2O[C@@H]2O[C@H](CO)[C@@H](O)[C@H](O)[C@H]2O)[C@H](O)[C@H](O)[C@H]1O", "note": "(some centres undefined)", "outcome": "inactive [at 9.29 µM]"}
    ]}
  ]
}
